{
  "source": "the antibiotic and cytotoxicity screens of Wong et al. (2023)",
  "note": "Screen size: about 39,000 compounds; about 1,500 (3.8%) were called active. This excerpt belongs to a sample that is enriched for actives.",
  "data": [
    {"tested_on": "HSkMC (human skeletal muscle cells)", "assay": "cytotoxicity call (relative viability < 0.9)", "conditions": "10 µM", "values": [
      {"compound": "Cc1n[nH]c(NCc2ccco2)nc1=O", "cytotoxicity call": "inactive"},
      {"compound": "C[C@@H]1CN([C@H](C)CO)C(=O)c2c(c3ccccc3n2C)-c2ccccc2CO[C@@H]1CN(C)Cc1ccc(-c2ccccc2)cc1", "cytotoxicity call": "inactive"},
      {"compound": "C[C@@H]1CN([C@@H](C)CO)C(=O)c2cccc(NC(=O)Nc3ccc(C(F)(F)F)cc3)c2O[C@H]1CN(C)Cc1ccc2c(c1)OCO2", "cytotoxicity call": "active"},
      {"compound": "COc1ccc(CN(C)C[C@H]2Oc3ccc(NC(=O)Nc4cccc5ccccc45)cc3CC(=O)N([C@@H](C)CO)C[C@H]2C)cc1", "cytotoxicity call": "inactive"},
      {"compound": "C[C@@H]1CN([C@H](C)CO)C(=O)c2cc(NS(=O)(=O)c3cccs3)ccc2O[C@@H]1CN(C)CC1CC1", "cytotoxicity call": "inactive"},
      {"compound": "C[C@@H]1CN([C@H](C)CO)C(=O)c2cc(NC(=O)Nc3ccc(F)cc3)ccc2O[C@H]1CN(C)Cc1ccc(Cl)c(Cl)c1", "cytotoxicity call": "inactive"},
      {"compound": "Cc1c2oc3c(C)ccc(C(=O)N[C@@H]4C(=O)N[C@H](C(C)C)C(=O)N5CCC[C@H]5C(=O)N(C)CC(=O)N(C)[C@@H](C(C)C)C(=O)O[C@@H]4C)c3nc-2c(C(=O)N[C@@H]2C(=O)N[C@H](C(C)C)C(=O)N3CCC[C@H]3C(=O)N(C)CC(=O)N(C)[C@@H](C(C)C)C(=O)O[C@@H]2C)c(N)c1=O", "cytotoxicity call": "active"},
      {"compound": "C[C@@H]1CN([C@H](C)CO)C(=O)Cc2cc(NC(=O)Nc3ccc(C(F)(F)F)cc3)ccc2O[C@@H]1CN(C)S(C)(=O)=O", "cytotoxicity call": "inactive"},
      {"compound": "COc1ccc(CN(C)C[C@H]2OCCCC[C@H](C)Oc3ccc(NC(=O)Nc4cccc5ccccc45)cc3C(=O)N([C@@H](C)CO)C[C@H]2C)cc1", "cytotoxicity call": "inactive"},
      {"compound": "COc1ccc(S(=O)(=O)Nc2ccc3c(c2)C(=O)N([C@H](C)CO)C[C@H](C)[C@@H](CN(C)Cc2ccc(Oc4ccccc4)cc2)O3)cc1", "cytotoxicity call": "active"},
      {"compound": "CN(C)CC(=O)N[C@H]1C=C[C@H](CC(=O)NCCN2CCCCC2)O[C@H]1CO", "cytotoxicity call": "inactive"},
      {"compound": "Cc1cnc2c(c1NCCN(C)C)c(=O)n(C)c(=O)n2C", "cytotoxicity call": "inactive"},
      {"compound": "C[C@@H]1CN([C@@H](C)CO)C(=O)c2cccc(NC(=O)Nc3ccc(F)cc3)c2O[C@H]1CN(C)Cc1ccc(Cl)c(Cl)c1", "cytotoxicity call": "inactive"},
      {"compound": "COc1ccc(CN(C)C[C@H]2Oc3c(NC(=O)Nc4ccc(C(F)(F)F)cc4)cccc3C(=O)N([C@H](C)CO)C[C@H]2C)cc1", "cytotoxicity call": "inactive"},
      {"compound": "C[C@H]1CN([C@@H](C)CO)C(=O)c2cc(NC(=O)Nc3ccc(F)cc3)ccc2O[C@H]1CN(C)C(=O)Nc1ccc(C(F)(F)F)cc1", "cytotoxicity call": "inactive"},
      {"compound": "CN1C(=O)CS(=O)(=O)[C@@H]1c1ccccc1", "cytotoxicity call": "inactive"},
      {"compound": "Nc1ncnc2c1ncn2C1OC(COP(=O)(O)OP(=O)([O-])OP(=O)([O-])O)C(O)C1O.[Na+].[Na+]", "note": "(stereo unspecified)", "cytotoxicity call": "inactive"},
      {"compound": "COc1ccc2[nH]c(=O)[nH]c(=O)c2c1", "cytotoxicity call": "inactive"},
      {"compound": "COc1ccc(NC(=O)Nc2ccc3c(c2)CC(=O)N([C@H](C)CO)C[C@H](C)[C@H](CN(C)Cc2ccc(Cl)c(Cl)c2)O3)cc1", "cytotoxicity call": "inactive"},
      {"compound": "C[C@@H]1CN([C@H](C)CO)C(=O)c2cccc(NS(=O)(=O)c3ccc(F)cc3)c2O[C@H]1CN(C)C(=O)Nc1ccc(C(F)(F)F)cc1", "cytotoxicity call": "inactive"},
      {"compound": "COc1ccc([Si](C)(C)[C@H]2[C@H](CC(=O)N3Cc4ccccc4C[C@H]3CO)O[C@@]3(C(=O)N(Cc4cccc(N5CCC5=O)c4)c4ccccc43)[C@@H]2C)cc1", "cytotoxicity call": "inactive"},
      {"compound": "CN(C)CC(=O)N1[C@@H]2Cn3c(ccc(-c4ccccc4)c3=O)[C@H]1[C@@H](C(=O)N1CCOCC1)[C@@H]2CO", "cytotoxicity call": "inactive"},
      {"compound": "COc1ccc(S(=O)(=O)N(C)C[C@H]2Oc3ccc(NS(=O)(=O)c4cccs4)cc3CC(=O)N([C@H](C)CO)C[C@@H]2C)cc1", "cytotoxicity call": "inactive"},
      {"compound": "COc1ccc(NC(=O)Nc2ccc3c(c2)C(=O)N([C@@H](C)CO)C[C@H](C)[C@H](CN(C)C(=O)C2CCCCC2)OCCCC[C@H](C)O3)cc1", "cytotoxicity call": "inactive"},
      {"compound": "Cc1ccc(S(=O)(=O)N(C)C[C@@H]2Oc3ccc(NS(=O)(=O)c4cn(C)cn4)cc3CC(=O)N([C@@H](C)CO)C[C@H]2C)cc1", "cytotoxicity call": "inactive"},
      {"compound": "CC(C)(O)C#Cc1ccc([C@H]2[C@@H](CO)N3CCCCN(S(C)(=O)=O)C[C@@H]23)cc1", "cytotoxicity call": "inactive"},
      {"compound": "C[C@@H]1CN([C@H](C)CO)C(=O)c2cc(NC(=O)Nc3ccc(C(F)(F)F)cc3)ccc2O[C@@H]1CN(C)S(=O)(=O)c1ccc(Cl)cc1", "cytotoxicity call": "active"},
      {"compound": "C[C@H](CO)N1C[C@H](C)[C@H](CN(C)C(=O)Nc2ccc(F)cc2)OCCCC[C@H](C)Oc2ccc(NC(=O)C3CCCCCC3)cc2C1=O", "cytotoxicity call": "inactive"},
      {"compound": "COc1ccccc1CNC(=O)C[C@@H]1C[C@@H]2c3cc(NC(=O)c4ccc5c(c4)OCO5)ccc3O[C@@H]2[C@@H](CO)O1", "cytotoxicity call": "inactive"},
      {"compound": "COc1ccc(NC(=O)Nc2ccc3c(c2)CC(=O)N([C@H](C)CO)C[C@H](C)[C@@H](CN(C)Cc2ccc(-c4ccccc4)cc2)O3)cc1", "cytotoxicity call": "active"},
      {"compound": "C[C@@H]1CN([C@H](C)CO)C(=O)c2cccc(NC(=O)Nc3cccc4ccccc34)c2O[C@@H]1CN(C)C(=O)Nc1ccc(F)cc1", "cytotoxicity call": "active"},
      {"compound": "CC(C)NC(=O)Nc1ccc2c(c1)CC(=O)N([C@@H](C)CO)C[C@H](C)[C@H](CN(C)Cc1ccc3c(c1)OCO3)O2", "cytotoxicity call": "inactive"},
      {"compound": "CO[C@@H]1CN(C)C(=O)c2cc(NS(C)(=O)=O)ccc2OC[C@@H](C)N(C(=O)CN(C)C)C[C@@H]1C", "cytotoxicity call": "inactive"},
      {"compound": "COc1ccc(-c2cc(=O)c3c(O)cc(O[C@@H]4O[C@H](CO[C@H]5O[C@H](C)[C@@H](O)[C@H](O)[C@@H]5O)[C@@H](O)[C@H](O)[C@H]4O)cc3o2)cc1O", "cytotoxicity call": "inactive"},
      {"compound": "C[C@@H]1CN([C@H](C)CO)C(=O)Cc2cc(NC(=O)Nc3ccc(C(F)(F)F)cc3)ccc2O[C@H]1CN(C)C(=O)Nc1ccc(C(F)(F)F)cc1", "cytotoxicity call": "active"},
      {"compound": "CO[C@@H]1CN(C)C(=O)c2ccc(NC(=O)NC(C)C)cc2OC[C@@H](C)N(Cc2ccc(-c3ccccn3)cc2)C[C@H]1C", "cytotoxicity call": "inactive"},
      {"compound": "C[C@H]1CCCCO[C@H](CN(C)Cc2ccncc2)[C@@H](C)CN([C@@H](C)CO)C(=O)c2cc(NS(=O)(=O)c3ccc(Cl)cc3)ccc2O1", "cytotoxicity call": "inactive"},
      {"compound": "C[C@@H]1CN([C@@H](C)CO)C(=O)c2cccc(NC(=O)C3CCCCC3)c2O[C@H]1CN(C)Cc1ccc(Oc2ccccc2)cc1", "cytotoxicity call": "inactive"},
      {"compound": "COc1ccc(S(=O)(=O)N[C@H]2C=C[C@H](CC(=O)NCCc3ccncc3)O[C@H]2CO)cc1", "cytotoxicity call": "inactive"},
      {"compound": "CO[C@H]1O[C@H](CO)[C@@H](OC(=O)Nc2ccccc2-c2ccccc2)[C@H](OC(=O)Nc2ccccc2)[C@@H]1OC(=O)Nc1ccccc1", "cytotoxicity call": "inactive"},
      {"compound": "COCC(=O)N(C)C[C@@H]1Oc2cc(C#CC(C)(C)O)ccc2S(=O)(=O)N([C@H](C)CO)C[C@H]1C", "cytotoxicity call": "inactive"},
      {"compound": "Cc1cc(C)nc(SCC(=O)NN)n1", "cytotoxicity call": "inactive"},
      {"compound": "C[C@@H]1CN([C@H](C)CO)C(=O)Cc2cc(NC(=O)Nc3ccc(C(F)(F)F)cc3)ccc2O[C@@H]1CN(C)C(=O)Nc1ccc(F)cc1", "cytotoxicity call": "inactive"},
      {"compound": "Cc1ccc(CN)cc1Cl", "cytotoxicity call": "inactive"},
      {"compound": "C[C@H](CO)N1C[C@H](C)[C@H](CN(C)CC2CCCCC2)OCCCC[C@H](C)Oc2ccc(NC(=O)Nc3ccccc3)cc2C1=O", "cytotoxicity call": "active"},
      {"compound": "C[C@@H]1CN([C@H](C)CO)C(=O)c2cc(Br)cnc2O[C@@H]1CN(C)S(=O)(=O)c1ccccc1", "cytotoxicity call": "inactive"},
      {"compound": "COc1ccc(S(=O)(=O)Nc2ccc3c(c2)C(=O)N([C@@H](C)CO)C[C@@H](C)[C@@H](CN(C)Cc2ccc(Cl)c(Cl)c2)OCCCC[C@@H](C)O3)cc1", "cytotoxicity call": "active"},
      {"compound": "CN1C(=O)c2cc(NC(=O)C3CCOCC3)ccc2OC[C@H]2O[C@H](CC(=O)NCc3ccc4c(c3)OCO4)CC[C@H]21", "cytotoxicity call": "inactive"},
      {"compound": "C[C@H]1CN([C@@H](C)CO)S(=O)(=O)c2ccc(C#Cc3ccncc3)cc2O[C@H]1CN(C)S(=O)(=O)c1ccc(F)cc1", "cytotoxicity call": "inactive"},
      {"compound": "COc1ccc(C(=O)NCc2ccc(OCCN(C)C)cc2)cc1OC", "cytotoxicity call": "inactive"},
      {"compound": "C[C@@H]1CN([C@H](C)CO)C(=O)c2cccc(NC(=O)c3ccc(-c4nccs4)cc3)c2O[C@@H]1CN(C)C(=O)Nc1ccc(C(F)(F)F)cc1", "cytotoxicity call": "active"},
      {"compound": "C[C@H](CO)N1C[C@H](C)[C@@H](CN(C)Cc2ccc(Cl)c(Cl)c2)OCCCC[C@H](C)Oc2ccc(NS(=O)(=O)c3ccc(F)cc3)cc2C1=O", "cytotoxicity call": "inactive"},
      {"compound": "C[C@@H]1CN([C@@H](C)CO)C(=O)Cc2cc(NC(=O)Nc3ccc4c(c3)OCO4)ccc2O[C@H]1CN(C)Cc1ccc(Cl)c(Cl)c1", "cytotoxicity call": "inactive"},
      {"compound": "COc1ccc([C@@H]2CC(=O)c3c(O)cc(O[C@@H]4O[C@H](CO[C@@H]5O[C@@H](C)[C@H](O)[C@@H](O)[C@H]5O)[C@@H](O)[C@H](O)[C@H]4O)cc3O2)cc1O", "cytotoxicity call": "inactive"},
      {"compound": "COc1ccc(CN(C)C[C@@H]2Oc3ccc(NC(=O)Nc4cccc5ccccc45)cc3CC(=O)N([C@H](C)CO)C[C@@H]2C)cc1", "cytotoxicity call": "inactive"},
      {"compound": "C[C@@H]1CN([C@H](C)CO)C(=O)Cc2cc(NC(=O)CCCCCC(=O)Nc3ccccc3N)ccc2O[C@@H]1CN(C)C(=O)Nc1ccc(F)cc1", "cytotoxicity call": "inactive"},
      {"compound": "C[C@H]1CN([C@@H](C)CO)S(=O)(=O)c2ccc(C#Cc3ccncc3)cc2O[C@H]1CN(C)C(=O)C1CCOCC1", "cytotoxicity call": "inactive"},
      {"compound": "C[C@@H]1CN([C@@H](C)CO)C(=O)c2cc(NC(=O)Nc3ccc(F)cc3)ccc2O[C@@H](C)CCCCO[C@H]1CN(C)CC1CCCCC1", "cytotoxicity call": "inactive"},
      {"compound": "COc1ccc(S(=O)(=O)N(C)C[C@H]2OCCCC[C@@H](C)Oc3ccc(NC(=O)Nc4ccc(C(F)(F)F)cc4)cc3C(=O)N([C@@H](C)CO)C[C@H]2C)cc1", "cytotoxicity call": "active"},
      {"compound": "C[C@@H]1CCCCO[C@H](CN(C)Cc2ccc(C(=O)O)cc2)[C@H](C)CN([C@H](C)CO)C(=O)c2cc(NC(=O)c3ccccc3)ccc2O1", "cytotoxicity call": "inactive"},
      {"compound": "C[C@@H]1CN([C@H](C)CO)C(=O)c2cccc(NC(=O)c3ccc(-c4nccs4)cc3)c2O[C@H]1CN(C)C(=O)Nc1ccccc1", "cytotoxicity call": "inactive"},
      {"compound": "C[C@H](CO)N1C[C@H](C)[C@H](CN(C)Cc2ccc(Cl)c(Cl)c2)Oc2ccc(NS(=O)(=O)c3ccc(Cl)cc3)cc2CC1=O", "cytotoxicity call": "active"},
      {"compound": "CN(C)N(C)C(=O)[C@@]1(Cc2ccccc2)CCCN(C(=O)[C@@H](Cc2c[nH]c3ccccc23)NC(=O)C(C)(C)N)C1", "cytotoxicity call": "inactive"},
      {"compound": "C[C@@H]1CN([C@H](C)CO)C(=O)c2cc(NC(=O)Cc3ccccc3)ccc2O[C@@H](C)CCCCO[C@@H]1CN(C)C(=O)C1CCCCC1", "cytotoxicity call": "inactive"},
      {"compound": "COc1cc(/C=C/C(=O)N2CCC=CC2=O)cc(OC)c1OCCOCCOCCOCCC(=O)OC(C)(C)C", "cytotoxicity call": "active"},
      {"compound": "C[C@@H]1CN([C@@H](C)CO)C(=O)c2cc(C#Cc3ccccc3F)cnc2O[C@@H]1CN(C)C(=O)Cc1cccnc1", "cytotoxicity call": "inactive"}
    ]}
  ]
}
